Drawing on PubChem BioAssay (NCI), this text covers growth for seven molecules.

Each structure is given as a SMILES string. The panel holds about 83,000 compounds, 20% with a hit somewhere; the sample as a whole holds those more often.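 Treatment: one concentration, 48 hours, 96-well format. Scoring: percent growth, with anything below 10 considered active.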 A number with no mark means an inactive call. The source made the active and inactive calls.

Among the test systems are HCT-15 colon; HT29 colon; SNB-75 CNS; SNB-19 CNS; U251 CNS; PC-3 prostate; SK-MEL-5 melanoma; UACC-62 melanoma; LOX IMVI melanoma; SK-MEL-28 melanoma; SK-MEL-2 melanoma; EKVX NSCLC; SN12C renal; UO-31 renal; TK-10 renal; ACHN renal; CAKI-1 renal; A498 renal; CCRF-CEM leukemia; MOLT-4 leukemia.
Experiment in all cases: NCI-60 one-dose screen, 48 h (100 = growth as untreated, 0 = no growth, -100 = all killed)
Conditions in all cases: 10 µM unless noted

Take `CCN(CC)CCn1c2ccc(O)cc2c2sc3cc(OC)ccc3c(=O)c21`: the growth with HCT-15 colon is 4.47% (active); with HT29 colon, -13.8% (active); in the assay with SNB-75 CNS, 40.7%; with SNB-19 CNS it was 25.7%; in the assay on U251 CNS it was 16.1%; with PC-3 prostate it was 30.5%. Besides, the growth in the assay with SK-MEL-5 melanoma is 76.7%; in the assay on UACC-62 melanoma, 28.5%; in the assay with LOX IMVI melanoma, -86% (active); in the assay on SK-MEL-28 melanoma it was 2.25% (active); in the assay with SK-MEL-2 melanoma, 55.6%; in the assay with EKVX NSCLC, 43.5%. The growth was 21.5% with SN12C renal; 26.8% with UO-31 renal; 61.7% in the assay with TK-10 renal; 12.4% in the assay with ACHN renal; 14.5% in the assay with CAKI-1 renal; 73.3% in the assay on A498 renal. Also, the growth is 21.8% in the assay with CCRF-CEM leukemia and 5.44% (active) with MOLT-4 leukemia.

For the molecule `O=C(CNc1nc(-c2cccc([N+](=O)[O-])c2)cs1)Nc1cccc(Cl)c1`, the growth with HCT-15 colon is 98.4%; in the assay on HT29 colon, 116%; with SNB-75 CNS it was 101%; in the assay on SNB-19 CNS, 99.5%; with U251 CNS, 106%; with PC-3 prostate, 98.5%. Further, the growth is 103% in the assay on SK-MEL-5 melanoma; 92.7% with UACC-62 melanoma; 115% with LOX IMVI melanoma; 104% with SK-MEL-28 melanoma; 107% in the assay with SK-MEL-2 melanoma; 89.2% in the assay on EKVX NSCLC. For the same molecule, the growth was 99.4% with SN12C renal; 80.5% in the assay with UO-31 renal; 149% with TK-10 renal; 101% with ACHN renal; 106% in the assay with CAKI-1 renal; 93% in the assay with A498 renal. Besides, the values for the growth in the assay on CCRF-CEM leukemia and with MOLT-4 leukemia were 103% and 101%, respectively.

`COc1ccc(/C=N/NC2=NC3C(S2)N(C)C(=O)N3C)cc1` (stereo not given): the growth in the assay with HCT-15 colon is 28.4%; with HT29 colon it was 8.29% (active); with SNB-75 CNS, 8.09% (active); in the assay on SNB-19 CNS, 34.6%; with U251 CNS, 27.2%; in the assay with PC-3 prostate, 32.1%. For the same molecule, the growth is 31.1% in the assay on SK-MEL-5 melanoma; 38.3% in the assay with UACC-62 melanoma; 32.7% in the assay with LOX IMVI melanoma; 53.5% in the assay on SK-MEL-28 melanoma; 29.9% in the assay with SK-MEL-2 melanoma; 38.5% in the assay on EKVX NSCLC. In addition, the growth is 44.3% with SN12C renal; 45% in the assay with UO-31 renal; 76.2% with TK-10 renal; 42.7% with ACHN renal; 24% with CAKI-1 renal; -17.5% (active) in the assay with A498 renal. The growth with CCRF-CEM leukemia is 15.5%; in the assay with MOLT-4 leukemia, 20.3%.

On to `c1ccc(C(c2nc3ncncc3[nH]2)N2CSc3nc4ccccc4n3C2)cc1` (stereo not given), for which the growth with HCT-15 colon is 101%; with HT29 colon it was 107%; in the assay with SNB-75 CNS, 91%; in the assay with SNB-19 CNS, 100%; in the assay with U251 CNS, 107%; in the assay with PC-3 prostate, 95.6%. Further, the growth in the assay on SK-MEL-5 melanoma was 106%; with UACC-62 melanoma it was 93.1%; with LOX IMVI melanoma, 102%; with SK-MEL-28 melanoma, 104%; with SK-MEL-2 melanoma, 103%; in the assay on EKVX NSCLC, 97.5%. Further, the growth was 98.8% in the assay on SN12C renal; 82.7% in the assay on UO-31 renal; 115% in the assay with TK-10 renal; 94.7% in the assay on ACHN renal; 89.5% in the assay on CAKI-1 renal; 102% with A498 renal. The growth in the assay on CCRF-CEM leukemia is 108%; in the assay with MOLT-4 leukemia, 104%.

In the case of `CCCn1cnc2c(c1=N)C(c1ccc(OC)cc1)c1sc3c(CC)cccc3c1O2` (stereo not given), the growth is 18.9% with HCT-15 colon; 5.9% (active) with HT29 colon; 16.5% in the assay on SNB-75 CNS; 22% in the assay with SNB-19 CNS; 20.5% with U251 CNS; 3.57% (active) with PC-3 prostate. Besides, the growth with SK-MEL-5 melanoma is 30.3%; in the assay with UACC-62 melanoma, 15.9%; in the assay on LOX IMVI melanoma, 27.4%; in the assay on SK-MEL-28 melanoma it was 57.8%; in the assay on SK-MEL-2 melanoma it was 40.5%; with EKVX NSCLC it was 46.4%. The growth in the assay on SN12C renal was 29.5%; with UO-31 renal, 33.5%; with TK-10 renal, 74.6%; in the assay on ACHN renal it was 35.7%; in the assay on CAKI-1 renal it was 32.8%; in the assay with A498 renal, -11.5% (active). Moreover, the growth in the assay on CCRF-CEM leukemia was 4.77% (active); in the assay with MOLT-4 leukemia, 14.5%.

As to `Cn1ccnc1C(=O)/C=C/c1ccc(NC(=O)c2ccc(F)cc2)cc1`, the growth was 16.9% in the assay on HCT-15 colon; 7.13% (active) in the assay with HT29 colon; 46.9% with SNB-75 CNS; 28.1% with SNB-19 CNS; 23.3% with U251 CNS; 27.6% with PC-3 prostate. Moreover, the growth was 68.2% in the assay on SK-MEL-5 melanoma; 49.9% with UACC-62 melanoma; 6.38% (active) in the assay with LOX IMVI melanoma; 90.9% in the assay on SK-MEL-28 melanoma; 106% with SK-MEL-2 melanoma; 42.1% in the assay on EKVX NSCLC. The growth with SN12C renal was 25%; in the assay on UO-31 renal it was 42.3%; in the assay on TK-10 renal, 89.5%; in the assay on ACHN renal, 37.6%; in the assay with CAKI-1 renal, 41.4%; in the assay with A498 renal it was 78.1%. The growth in the assay on CCRF-CEM leukemia is 7.06% (active); with MOLT-4 leukemia, 16.6%.

On to `CCCn1cnc2c(c1=N)C(c1ccc(F)cc1)c1sc3c(CC)cccc3c1O2` (stereo not given), for which the growth with HCT-15 colon is 12.6%; in the assay on HT29 colon it was 9.3% (active); in the assay with SNB-75 CNS, 14.8%; in the assay on SNB-19 CNS, 15.3%; in the assay on U251 CNS, 18.5%; in the assay with PC-3 prostate, 24%. Also, the growth with SK-MEL-5 melanoma is -12.2% (active); with UACC-62 melanoma, 14%; in the assay with LOX IMVI melanoma it was 5.54% (active); with SK-MEL-28 melanoma, 40.4%; in the assay on SK-MEL-2 melanoma it was 49.4%; in the assay with EKVX NSCLC, 33.4%. Also, the growth in the assay with SN12C renal is 20.6%; in the assay with UO-31 renal it was 27%; in the assay on TK-10 renal it was 61.3%; in the assay on ACHN renal, 18.3%; in the assay with CAKI-1 renal it was 20.7%; in the assay on A498 renal, -25.7% (active). In addition, the values for the growth in the assay with CCRF-CEM leukemia and in the assay on MOLT-4 leukemia were 8.39% (active) and 9.49% (active), respectively.
